According to PubChem BioAssay (NCI):
The panel holds about 83,000 compounds, 20% with a hit somewhere; the sample as a whole holds those more often.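 Treatment: one concentration, 48 hours, 96-well format. Scoring: percent growth, with anything below 10 considered active.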 Active and inactive are the calls of the source.

These compounds were tested on NCI-H322M lung (assay: NCI-60 one-dose screen, 48 h (100 = growth as untreated, 0 = no growth, -100 = all killed)). Details: 10 µM unless noted.

SMILES	growth
O=c1[nH]n(C(=S)N/N=C/c2ccccc2Cl)c(=O)c2ccccc12	5.29% (active)
Cn1cc(-c2nnc(N)nc2-c2c[nH]c3ccc(F)cc23)c2cccnc21	71% (inactive)
CN1CCN(Cc2ccc(C(=O)Nc3cccc(C#Cc4cccc5[nH]nc(N)c45)c3)cc2C(F)(F)F)CC1	-98.3% (active)
Cc1ccccc1[C@H]1C(C(=O)c2ccc(Cl)cc2)C2(N[C@@H]1c1ccccc1)C(=O)Nc1ccc(Br)cc12 (stereo partly drawn)	39.4% (inactive)
N#Cc1c(-c2cccc(Cl)c2Cl)cc(-c2ccc3ccccc3c2)[nH]c1=O	53.2% (inactive)
NS(=O)(=O)c1ccc(-n2cc(-c3cccc(NC(=O)c4cc(C(F)(F)F)cc(C(F)(F)F)c4)c3)nn2)cc1	65.8% (inactive)
COc1ccc(C(=O)/C=C/c2ccccc2Cl)cc1S(N)(=O)=O	102% (inactive)
O=C(/C=C/c1cccc(OCc2ccc(F)cc2)c1)c1nc2ccccc2[nH]1	114% (inactive)
Cc1cc(=O)oc2cc(OCCCOc3ccc(/C=C/C(=O)Nc4ccccc4N)cc3)ccc12	54.7% (inactive)
S=C(Nc1ccc(OCc2nc3ccccc3[nH]2)cc1)NC1CCCCC1	106% (inactive)
N#Cc1c(-c2ccccc2Cl)cc(-c2c[nH]c3ccccc23)[nH]c1=O	72.9% (inactive)
CC1=C(C(=O)OCc2ccccc2)C(c2c(O)cc(O)cc2O)n2c(nc3ccccc32)N1 (stereo not drawn)	94.1% (inactive)
CCOc1ccc(-c2c(C#N)c(-c3ccc(Cl)cc3)nc3n[nH]c(-c4ccc(Cl)cc4)c23)cc1OC	77.1% (inactive)
